In PubChem BioAssay (Tox21):
Results filed as inconclusive are left out. Unmarked numbers belong to inactive results. Calls come from the whole dose curve; as a rule, active = well fitted cell-killing curve with a large enough effect in the repeat runs; inconclusive = weak or mixed curves; inactive = flat fitted curve, though single readings scatter.

Assay: qHTS RealTime-Glo MT Cell Viability Assay in HepG2 cells - 8 hour (AID 1224873); note: nearly all actives have a fitted effect of over 55% in size
Conditions: RealTime-Glo luminescence; series mostly up to 76.8 µM; viability change, negative = cytotoxic: at the top concentration
Description: National Center for Advancing Translational Sciences [NCATS]
NIH Chemical Genomics Center [NCGC]
U.S. Environmental Protection Agency [EPA]
National Institutes of Environmental Health Sciences [NIEHS]
National Toxicology Program [NTP]
U.S. Food and Drug Administration [FDA]
Measure of cell viability is critical in the cell-base assay. Analysis of cell viability is necessary for the characterization of cell responses to cytotoxic drugs and environmental stress. A RealTime-Glo MT Cell Viability Assay to monitor cell viability in real time of continues cell culture during 40 hours of compound treatment was used to screen Tox21 10K library compounds in HepG2 cells. The RealTime-Glo MT Cell Viability Assay is a nonlytic, homogeneous, bioluminescent method to measure cell viability in real time using a simple, plate-based method. The assay involves adding NanoLuc luciferase and a cell-permeant prosubstrate to cells in culture. Viable cells reduce the proprietary prosubstrate to generate a substrate for NanoLuc luciferase. This substrate diffuses from cells into the surrounding culture medium, where it is rapidly used by the NanoLuc Enzyme to produce a luminescent signal. The signal correlates with the number of viable cells, making the assay well suited for cytotoxicity studies.
Tox21 Assay Protocol Summary:
The mixture of HepG2 cell suspension and reagents were dispensed at 600cells/6 ul/well in 1536-well tissue culture treated black solid bottom plates using a Multidrop dispenser. After the assay plates were incubated at a 37 C/5% CO2 incubator for 5 hours, 23 nL of compounds dissolved in DMSO, positive and negative controls was transferred to the assay plate by a pintool work station. The plates were incubated at 37 C for 40 hours. The luminescence intensity were measured at 0h, 8h, 16h, 24h, 32h and 40h time points using ViewLux plate reader during compound treatment.
% is set by controls: 0 for no effect and ±100 for the full control effect.

SMILES	viability change, negative = cytotoxic
CCCCCC(C)O (stereo not given)	0.638%
c1ccc(-c2nn[nH]n2)cc1	-2.31%
C=C(C)C1CC=C(C)C(=O)C1 (stereo not given)	-0.91%
CC(=O)CC(=O)Nc1ccc(C)cc1C	-4.03%
Cc1c(N)cccc1Cl	2.96%
CCOc1cccc(N)c1	-1.96%
CCC[C@@H]1C[C@@H](C(=O)N[C@@H]([C@H]2O[C@H](SC)[C@H](O)[C@@H](O)[C@H]2O)[C@@H](C)O)N(C)C1	0.625% [at 35.3 µM]
CC(C)(CO)C(O)C(=O)NCCCO (stereo not given)	2.26%
COC(=O)CCCCC(CCSS/C(CCO)=C(\C)N(C=O)Cc1cnc(C)nc1N)SC(C)=O (stereo not given)	-0.0947% [at 35.3 µM]
CC(C)(C)NC[C@H](O)COc1cccc2c1CCCC2=O	-2.89% [at 35.3 µM]
c1ccc(B(c2ccccc2)c2ccccc2)cc1	-1.74%
CC1(C)CC(OC(=O)CCCCCCCCC(=O)OC2CC(C)(C)NC(C)(C)C2)CC(C)(C)N1	-0.0146% [at 15.8 µM]
CC(C)OC(=O)OCOP(=O)(CO[C@H](C)Cn1cnc2c(N)ncnc21)OCOC(=O)OC(C)C	-0.273% [at 35.3 µM]
CC(C)=CCC[C@@](C)(O)[C@H]1CC=C(C)CC1	-2.11% [at 35.3 µM]
O=C(CCCl)NCCc1ccccc1	8.49% [at 35.3 µM]
Cc1ccc2c(c1)C(=O)c1ccccc1C2=O	-8.47%
CC(CO)(CO)CO	-0.0594%
CC(C)c1ccc(C=O)cc1	1.72%
COc1cc(OC)nc(O[C@H](C(=O)O)C(OC)(c2ccccc2)c2ccccc2)n1	-4.36% [at 35.3 µM]
CCC(C(=O)OCCN1CCOC(c2ccccc2)C1C)c1ccccc1 (stereo not given)	-7.54% [at 35.3 µM]

SMILES	viability change, negative = cytotoxic
CN(C)CCN(C)CCO	3.75%
O=C1CCC(=O)N1Cl	-1.01%
C=CCN1C[C@H](C(=O)N(CCCN(C)C)C(=O)NCC)C[C@@H]2c3cccc4[nH]cc(c34)C[C@H]21	-1.82% [at 35.3 µM]
CC(C)OC(=O)CCC(=O)OC(C)C	-1.93%
CC(C)CO	0.808%
NCCOCCN	1.54%
O=C1c2ccccc2C(=O)c2cc(Cl)ccc21	0.0863% [at 6.97 µM]
Cc1ccc(C(=O)O)cc1[N+](=O)[O-]	0.663%
CCN1CCCC1CN (stereo not given)	4.09% [at 35.3 µM]
CC1OCCC1=O (stereo not given)	1.14%
COc1ccc(CCO)cc1	2.44%
COCCc1ccccn1	3.03% [at 35.3 µM]
CC1=C(O)C(=O)C(C)O1 (stereo not given)	1.73%
COC(=O)c1ccccc1C(=O)O	3.15%
CC(C)Nc1ccccc1	2.32%
C=C(C)[C@@H]1CC=C(C)C(=O)C1	1.87%
COc1ccc2c(c1)c1c3n2CCN(C)C3=NCC1	-1.32% [at 35.3 µM]
CCOC(=O)CC1(C)OCC(C)O1 (stereo not given)	1.69%
CCCC(CC)c1ccccc1 (stereo not given)	1.94%
CN(C)CCCO[C@@H]1[C@H]2OC(C)(C)O[C@H]2O[C@@H]1C(O)CO (stereo not given in full)	0.251% [at 35.3 µM]
